High-throughput results (PubChem BioAssay)
In the library only some 3.4% were active in any assay of this set; here they are far more common.
FBW7 act – human FBW7 E3 ligase activation, primary screen; AlphaScreen FBW7–phospho-cyclin E peptide binding, activator screen; 650,000 compounds, 0.13% hits; normalized activity (activation), % at 26.1 µM; Q969H0; in the data active = normalized activity above about 1.9%;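 note: purified mutant Fbw7 with reduced substrate affinity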
GPR151 activ – human GPR151 activation; Q8TDV0; PathHunter beta-arrestin GPR151 cells, luminescence; activation, % at 11.2 µM; 650,000 compounds, 1% hits; AID 1508602; in the data active = activation above about 4.9%;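 note: 0% = median of compound wells and 100% = cells with positive control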
TEAD-YAP inh – TEAD-YAP interaction inhibition. HEK-TIYL cells, TEAD-Gal4/YAP UAS-luciferase luminescence. inhibition, % at 9.12 µM. 640,000 compounds, 1.4% hits; in the data active = inhibition above about 32%;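 note: 0% = median of test compound wells and 100% = reference inhibitor wells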
MITF primary – inhibitors of human MITF | O75030 | AlphaScreen MITF homodimerization, bead proximity signal | inhibition, % at 2.6 µM | 650,000 compounds, 0.91% hits | AID 1259374; in the data active = inhibition above about 50%;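 note: 0% = vehicle wells with protein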
Target sequence (O75030 whole entry, looked up): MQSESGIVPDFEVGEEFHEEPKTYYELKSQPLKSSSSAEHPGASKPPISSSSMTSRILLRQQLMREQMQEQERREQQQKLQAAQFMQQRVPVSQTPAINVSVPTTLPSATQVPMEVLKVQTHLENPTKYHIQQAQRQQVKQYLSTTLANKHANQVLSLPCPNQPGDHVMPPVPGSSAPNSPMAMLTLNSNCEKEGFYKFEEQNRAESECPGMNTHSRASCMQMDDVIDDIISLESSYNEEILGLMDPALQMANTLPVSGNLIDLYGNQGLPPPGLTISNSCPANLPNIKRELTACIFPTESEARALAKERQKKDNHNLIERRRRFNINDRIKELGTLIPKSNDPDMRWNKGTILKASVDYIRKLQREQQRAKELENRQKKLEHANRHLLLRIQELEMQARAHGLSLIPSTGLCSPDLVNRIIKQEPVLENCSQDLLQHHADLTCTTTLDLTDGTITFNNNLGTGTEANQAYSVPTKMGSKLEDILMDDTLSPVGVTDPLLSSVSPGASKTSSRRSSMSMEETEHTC
MITF confirm – human MITF inhibition, confirmation | shares compounds with MITF primary | AlphaScreen MITF homodimerization, biotin/His-MITF beads | inhibition, % at 2.6 µM | 4,700 compounds, 16% hits | AID 1259372;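 active = inhibition above a cutoff derived from the DMSO control wells, cut at about 28% in these data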;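 note: 0% = MITF dimer wells with DMSO only; inhibitors lower the bead chemiluminescence by keeping MITF from dimerizing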
AlphaScreen DR – counter-screen: compounds optically interfering with AlphaScreen; AlphaScreen optical interference counterscreen, cell-free; AID 1259373; 480 compounds, 6% hits; shares compounds with MITF primary; IC50, µM; call rule not given here
AS interf ctr – counter-screen: compounds optically interfering with AlphaScreen; shares compounds with MITF primary; inhibition, % at 2.6 µM; 4,700 compounds, 7.6% hits; AID 1259376; LysRS AlphaScreen counterscreen, signal interference, triplicate;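 active = inhibition above a cutoff derived from the DMSO control wells, cut at about 30% in these data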
* marks the source's active call; other numbers are inactive results; / = no result given.

SMILES | FBW7 act | GPR151 activ | TEAD-YAP inh | MITF primary | MITF confirm | AS interf ctr | others
CCOc1ccc(C(=O)Nc2ccc(-c3nc4ccc(C)cc4s3)cc2)cc1Br | 0.0 | -0.3 | -0.4 | -4.9 | / | /
O=C1C2C3C=CC(CNS(=O)(=O)c4ccc(I)cc4)(O3)C2C(=O)N1c1ccccc1 (configuration not stated) | -0.1 | 0.2 | -7.6 | 1.8 | / | /
COc1ccc(C=C(C#N)C#N)cc1CN1CCOCC1 | 0.1 | -0.8 | -2.4 | 7.2 | / | /
Cc1nc(SCc2ccc([N+](=O)[O-])cc2)c2c(=O)n(C)c(=O)n(C)c2n1 | 0.1 | 0.6 | 8.0 | 6.9 | / | /
CCC(=O)c1ccc2cc(OC)ccc2c1 | 0.0 | 2.5 | -13.4 | 82.1* | 0.6 | 13.2
Cc1cccc(NCc2ccncc2)c1 | -0.1 | -0.9 | 4.6 | 77.0* | 21.2 | 20.1
S=c1nc(SCc2ccccc2Cl)[nH][nH]1 | 0.0 | -0.4 | -15.2 | -7.9 | / | /
CN(C)CCCNS(=O)(=O)c1ccc2c(c1)OCCO2 | 0.4 | -1.7 | -3.6 | 62.9* | 15.5 | 15.9
CCc1nc2c(sc3cccc(F)c32)c(=O)n1CC(=O)NCc1ccc(Cl)cc1 | 0.3 | -0.5 | -4.3 | 54.6* | -5.0 | -5.3
CCc1ccc(CN2CCN(Cc3ccc(OC)c(OCc4ccccc4)c3)CC2)cc1 | -0.2 | -0.8 | -1.0 | 73.7* | 2.7 | 0.9
CC1CC(C)(C)N(C(=O)CN2CCN(C)CC2)c2ccccc21 (configuration not stated) | 1.1 | -1.9 | 12.2 | 80.6* | 4.8 | 14.5
COCCN1C(=O)C(O)=C(C(C)=O)C1c1cc(OC)ccc1OC (configuration not stated) | 0.1 | 1.1 | 10.0 | 5.9 | / | /
CCn1cc(CN2CCCC(N3CCN(c4ccc(OC)cc4)CC3)C2)cn1 (configuration not stated) | 0.1 | -0.8 | -1.7 | 1.2 | / | /
CN1CCN(CC(=O)c2ccccc2F)CC1 | -0.1 | 0.2 | 3.6 | 78.5* | 9.6 | 14.6
C=C(C)c1cccc(C(C)(C)NC(=O)Nc2ccc(C(C)=O)cc2)c1 | -0.1 | 0.4 | -1.1 | 5.6 | / | /
O=C(Nc1ccc(Nc2ccc(-n3cccn3)nn2)cc1)c1ccccc1Cl | -0.2 | 0.5 | -1.1 | 58.0* | 3.5 | 8.2
COc1cccc(CN2CCN(C(=O)c3ccc(F)cc3)CC2)c1 | 0.5 | -1.9 | 7.3 | 59.7* | 52.2* | 20.6 | AlphaScreen DR=>5.27
Cc1ccccc1Cn1cc(C=C2C(=O)N(C)C(=O)N(C)C2=O)c2ccccc21 | 0.0 | -0.9 | -0.3 | 16.7 | / | /
CCC(=O)N1CCc2cc(S(=O)(=O)N3CC(C)CC(C)C3)ccc21 (configuration not stated) | 0.0 | 3.1 | -5.5 | 80.9* | 4.9 | 13.9
CC1CCC(N2CCN(CC3CC=CCC3)CC2)CC1 (configuration not stated) | 0.2 | -0.8 | 1.9 | 62.5* | 1.6 | -0.4
CCOc1ccc(NC(=O)CSc2nnc(-c3ccncc3)n2CCCN(C)C)cc1 | -0.1 | -0.8 | 3.3 | 53.3* | 9.3 | 8.5
O=c1cc(CNCCN2CCOCC2)c2c(ccc3ccccc32)o1 | 0.1 | -0.4 | -8.0 | 11.7 | / | /
CC1CCCC(C)N1C(=O)COC(=O)c1cccc(S(=O)(=O)N2CCOCC2)c1 (configuration not stated) | 1.0 | 0.1 | -2.2 | 14.7 | / | /
CCOc1ccc(N/C(SCc2ccc(Cl)cc2)=C(/C#N)C(N)=O)cc1 | -0.1 | -1.8 | 19.1 | 11.8 | / | /
O=C(OCN1C(=O)c2ccccc2C1=O)c1cc2c(s1)CCC2 | -0.2 | -0.4 | 2.0 | 74.3* | 77.2* | 6.0 | AlphaScreen DR=>7.13
SMILES | FBW7 act | GPR151 activ | TEAD-YAP inh | MITF primary | MITF confirm | AS interf ctr | others
Cc1ccccc1C(=O)Nc1cc(-c2nc3cc(C(C)C)ccc3o2)ccc1Cl | 0.1 | 0.6 | 3.6 | 6.5 | / | /
CCN(CCN(C)C)Cc1ccc(F)cc1F | 0.0 | 0.0 | 1.2 | 60.3* | -6.1 | -2.1
CCN(CC)C(=O)CSc1nc2c(c(=O)n(C)c(=O)n2C)n1Cc1ccc(C)cc1 | -0.1 | 0.6 | -4.0 | 5.0 | / | /
CC1CCC(N2CCN(Cc3ccccn3)CC2)CC1 (configuration not stated) | 0.6 | -1.5 | 11.9 | 63.6* | 0.5 | 3.4
Cc1nn(C2CCS(=O)(=O)C2)c(Cl)c1CNCCCOC(C)C (configuration not stated) | 0.2 | -1.9 | 1.4 | 51.2* | 6.5 | 10.5
COc1ccc(CN2CCSCC2)cc1OCc1ccccc1 | -0.4 | 0.2 | -2.3 | 15.4 | / | /
c1ccc(CN2CCC(NCc3ccncc3)CC2)cc1 | 0.0 | -1.0 | -0.8 | 62.5* | 8.0 | 12.9
O=C(c1cccc(F)c1)N(CCN1CCOCC1)c1nc2c(Cl)cccc2s1 | 0.0 | 2.9 | -17.1 | 11.2 | / | /
O=C(CNCCN1CCCCC1)Nc1ccc(N2CCCCCC2)cc1 | -0.1 | 0.0 | 0.9 | 90.8* | 8.2 | 34.4*
COc1ccccc1CN1CCC2(CCC(CNC(C)=O)O2)CC1 (configuration not stated) | 0.0 | 0.7 | 0.1 | -4.9 | / | /
Nc1cccc(-c2nc3cc(N)ccc3o2)c1 | -0.1 | -4.0 | -34.4 | -1.0 | / | /
CCC(C)NCCOCCOc1ccc(C)cc1Cl (configuration not stated) | -0.3 | 1.0 | -6.3 | 76.5* | 5.0 | 18.6
CCOC(=O)C1=C(O)/C(=C\c2ccco2)N=C1C | -0.1 | 0.9 | 8.3 | 2.0 | / | /
COc1cc(CN2CCN(Cc3ccc(Br)cc3)CC2)cc(OC)c1O | 0.2 | -1.2 | -18.6 | 11.6 | / | /
O=C(/C=C/c1ccc(Cl)cc1)N1CCCC1 | 0.1 | 0.8 | -21.0 | 0.4 | / | /
O=C(CNCCN1CCCCC1)Nc1ccc(N2CCCCC2)cc1 | 0.0 | 0.2 | -7.6 | 94.2* | 16.9 | 20.5
CC(=O)CC1=C(C(=O)O)N2C(=O)C(N)C2SC1 (configuration not stated) | 0.1 | -0.2 | 10.9 | 60.6* | 29.7* | 0.2 | AlphaScreen DR=>6.48
CCOC(=O)c1sc(NC(=O)CSc2nnc(CNC(=O)c3cccc(OC)c3)n2CCc2ccccc2)c(C(=O)OCC)c1C | 0.3 | 1.8 | 5.1 | 13.5 | / | /
Cc1ccccc1NC(=O)c1ccccc1N(Cc1ccccc1)S(C)(=O)=O | 0.1 | -0.7 | 6.7 | 55.5* | -2.5 | 5.8
O=[N+]([O-])c1ccc(S(=O)(=O)N2CCN(CCCc3ccccc3)CC2)cc1 | -0.1 | 0.7 | 1.5 | 56.3* | 13.5 | 14.9
COc1cccc(CN2CCC(N3CCN(c4ccccc4F)CC3)CC2)c1 | -0.3 | 1.3 | 4.5 | 72.5* | -9.0 | -4.0
COCCn1c(=S)[nH]c2cc(C(=O)Nc3ccccn3)ccc2c1=O | -0.1 | -1.4 | -15.2 | 76.8* | -22.5 | -2.0
